# Source: PubChem (National Center for Advancing Translational Sciences (NCATS))
# KB-V1 cytotox: kills drug-selected multidrug resistant KB-V1 cells | KB-V1 MDR cells viability, CellTiter-Glo, 72 h | Potency, µM (top dose mostly 46.1 µM), hits mostly cytotoxic | actives 3.4% (n = 400,000) | AID 1347076; further: nearly all actives have a fitted effect of over 60% in size
#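 Cytotoxicity via CellTiter-Glo luminescence after 72 h compound exposure at 37 degrees C. Cells: drug-selected KB-V1 line, DMEM phenol-red free plus 10% FBS. Compounds tested at multiple concentrations; normalized data fitted to concentration-effect curves.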
# HT1080 IDH1KD tx: HT-1080 IDH1 knockdown cell toxicity (counter line); HT-1080 IDH1 knockdown viability, ATP luminescence, 48 h; actives 2% (n = 360,000); AID 686971; Potency, µM (top dose mostly 46.1 µM), without a hit: at the top dose activity, negative = toxicity, actives largely listed as cytotoxic;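 further: 0% = DMSO wells and -100% = cell-free medium wells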
#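 Cytotoxicity counter-line: IDH1KD HT-1080, 48 h, CellTiter-Glo. Curves classed by r2, magnitude and activity.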
# HT1080-NT tox: kills 2HG-producing HT-1080-NT fibrosarcoma cells; HT-1080-NT fibrosarcoma viability, CellTiter-Glo ATP luminescence, 48 h; Potency, µM (top dose mostly 46.1 µM), inactives show at the highest dose activity, negative = less viability, hits mostly cytotoxic; actives 1.6% (n = 360,000);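 further: NT is the 2HG producing partner of a matched IDH1 knockdown line; 0% = DMSO-treated cells and -100% = media-only wells without cells; nearly all actives have a fitted effect of over 55% in size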
#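 Compounds were tested in concentration-response format on HT-1080-NT cells for 48 hours at 37 degrees C. Cell viability came from CellTiter-Glo luminescence; curves were classified by r2, response magnitude and activity.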
# KB-3-1 tox: kills parental KB-3-1 adenocarcinoma cells; Potency, µM (titrated, usually from 46.1 µM), usual class: cytotoxic; KB-3-1 viability, CellTiter-Glo ATP luminescence, 72 h; actives 1.4% (n = 400,000); further: nearly all actives have a fitted effect of over 60% in size
#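 Parental KB-3-1 adenocarcinoma cells in phenol-red-free DMEM with 10% FBS were pin-treated with compounds at several concentrations, incubated 72 h at 37 °C, and viability read by CellTiter-Glo luminescence; concentration-effect curves were fitted after normalization.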
# An asterisk follows results filed as active; i = inactive; ? = inconclusive; . = no result shown; [ ] = dose if it differs, or a comment. The list is not random: actives were taken first. Their share in the collection is about 5.7%. The call rests on the fitted dose curve; in most records, active means well fitted curve in the direction sought with a large enough effect; inconclusive means small, poorly fitted or top-dose-only effect, or another doubt; inactive means no such curve, though single readings can be large; an effect the other way counts as inactive or inconclusive. Unless noted, on the % scale 0 is the no-effect control and ±100 the full control effect; potency means the concentration at half of the fitted maximal effect.
SMILES,KB-V1 cytotox,HT1080 IDH1KD tx,HT1080-NT tox,KB-3-1 tox
CCC(=O)N1N=C(c2cccc(NS(C)(=O)=O)c2)CC1c1cccs1 (stereo not drawn),18.4µM*,-0.4%,3.3%,i
O=C(Nc1cccnc1Cl)c1cnn2c1NC(=C1CC1)C=C2C(F)F,i,.,.,i
Cc1nc2c(c(C)nn2-c2ccccc2)c(C)c1CCC(=O)Nc1ccc(CN2CCCC2)cc1,?,20.6µM*,14.6µM*,i
Cc1c(C2=CCN(S(=O)(=O)c3ccc(CC(C)C)cc3)CC2)c2ccccc2n1CC(=O)N1CCCC1,i,.,.,i
O=C(NCCc1ccc(Cl)cc1)C1CCN(S(=O)(=O)c2ccc3[nH]ccc3c2)CC1,i,.,.,i
O=C(Nc1ccccc1)N(Cc1c[nH]c2ccccc12)C1CCCCCC1,i,.,.,i
CN(C)c1ccc(C(C(=O)NC2CCCCC2)N(Cc2ccco2)C(=O)c2snc(C(N)=O)c2N)cc1 (stereo not drawn),20.6µM*,0.4%,8.4%,?
COc1ccc(-c2ccc3oc(-c4ccc(OC)cc4)c(C#CCO)c3c2)cc1,i,16.4µM*,20.6µM*,i
COc1cc(-c2noc(C)c2/C=C/c2cccc([N+](=O)[O-])c2)cc(OC)c1OC,5.8µM*,3.66µM*,2.31µM*,2.91µM*
O=C(NCCc1nc2ccccc2[nH]1)c1ccc(F)cc1,11.6µM*,-18.7%,0.3%,?
NC(=O)c1cc(Br)cc2c3c([nH]c12)CCCC3,16.4µM*,?,?,8.2µM*
O=C(NCCc1ccc(F)cc1)Nc1ccc([N+](=O)[O-])cc1,i,?,?,?
c1ccc(CNc2nc(-c3cccnc3)nc3ccccc23)cc1,i,7.9%,-0.9%,i
Cc1nc2c3cc(F)ccc3n(Cc3ccccc3)c2s1,?,?,?,16.4µM*
Cc1ccc(-c2noc(CCC(=O)NCCCN3CCN(c4ccc(F)cc4)CC3)n2)cc1,13µM*,-11.8%[9.24 µM],23.1µM*,?
CC1CCCN(CCCOc2ccc(Cl)cc2Br)C1 (stereo not drawn),16.4µM*,-18.9%,-1.2%,?
NC(=O)C1(N2CCCCC2)CCN(c2nc(-c3ccc(Br)cc3)cs2)CC1,23.1µM*,23.8%,14.0%,i
Cc1ccc(Cl)cc1N1CCN(CCCNC(=O)Cn2ncc3c([nH]c4ccccc43)c2=O)CC1,i,.,.,i
O=C(CNC(=O)c1ccccc1Cl)c1ccccc1,i,21.8%,21.5%,i
CN1CCC(N(C)C(=O)/C=C/c2cn(-c3ccccc3)nc2-c2cccs2)CC1,20.6µM*,18.4µM*,25.9µM*,i
O=c1c2ccccc2c(-c2ccc(O)cc2)nn1-c1cccc(C(F)(F)F)c1,13µM*,20.6µM*,?,?
CN(C(=O)CCCN1C(=O)c2ccccc2C1=O)C1CCCCC1,11.6µM*,18.5%,19.6%,i
CCC(C)N(C(=O)CSc1nc(-c2cccs2)nc2ccccc12)C1CCS(=O)(=O)C1 (stereo not drawn),1.46µM*,?,-23.2%,i
CS(=O)(=O)N1N=C(c2ccc(Br)cc2)CC1c1ccc2c(c1)OCO2 (stereo not drawn),16.4µM*,10.4%,16.7%,i
COCCCn1c(SCC(=O)Nc2ccc(OC)cc2)nc2c(sc3ccccc32)c1=O,i,.,.,i
SMILES,KB-V1 cytotox,HT1080 IDH1KD tx,HT1080-NT tox,KB-3-1 tox
COc1cc(-c2cc3nc(NCc4cccc(Cl)c4)ccn3n2)cc(OC)c1OC,?,9.2µM*,16.4µM*,?
Cc1ccc(-n2c(C)cc(C(=O)COC(=O)c3c(C)noc3C)c2C)cc1,6.51µM*,-20.5%,-23.9%,18.4µM*
CC(O)CNc1ccc(-c2nn(C)c(=O)c3ccccc23)cc1[N+](=O)[O-] (stereo not drawn),6.51µM*,-12.8%,-16.0%,9.2µM*
Cn1c2ccccc2c2cnn(CC(=O)NCCCN3CCCCC3)c(=O)c21,i,.,.,i
CCOP(=O)(OCC)c1nc(-c2cccc3ccccc23)oc1NCc1ccccc1,9.2µM*,4.0%,11.6%,i
Cc1cc(C)c(Cn2c(=O)n(CCC(=O)NCc3ccc4c(c3)OCO4)c(=O)c3ccccc32)c(C)c1,?,.,.,i
Cc1ccc(Cl)cc1N1CCN(S(=O)(=O)c2ccc3c(c2)oc(=O)n3C)CC1,13µM*,6.5%,-2.1%,i
Cn1nnnc1Sc1ncnc2scc(-c3ccc(-c4ccccc4)cc3)c12,?,.,.,14.6µM*
COc1ccc(-n2nnnc2SCC(=O)Nc2cccc(NC(C)=O)c2)cc1OC,i,-0.2%,-0.4%,i
Cc1cc2c(cc1C)N(C(=O)CSC1=NCCS1)C(C)(C)c1ssc(=S)c1-2,16.4µM*,?,-28.5%,i
CC1=C(C#N)C(c2cn(-c3ccccc3)nc2-c2cccs2)C(C#N)=C(C)N1,i,?,?,?
COc1ccc(CCN=Cc2c(C)[nH]n(-c3ccc([N+](=O)[O-])cc3)c2=O)cc1OC,i,14.7%,-0.1%,i
Cc1cccc(OCc2ccc(C(=O)N3CCOCC3)o2)c1,i,-8.9%,-0.8%,i
